Measurements reported in PubChem BioAssay.
Calls of active or inactive are those of the source. Unless noted, no rule for the calls is given here.

How the values were obtained:
[1] = compound effects on lung adenocarcinoma cell viability – A549, calcein-AM fluorescence, 48 h, basal, profiling panel (AID 1162); settings: higher = more signal; also: test concentration not given here
[2] = compound effects on differentiated 3T3-L1 adipocyte viability – cell-based, 3T3-L1 adipocytes, calcein-AM fluorescence, 48 h, basal, profiling panel (AID 1163); settings: 3T3-L1 adipocytes viability, higher = more signal; also: test concentration not given here
[3] = compound effects on hepatocellular carcinoma cell viability – HepG2, calcein-AM fluorescence, 48 h, basal, profiling panel (AID 1164); settings: higher = more signal; also: test concentration not given here
[4] = compound effects on multiple myeloma cell viability – MM1S, calcein-AM fluorescence, 48 h, basal, profiling panel (AID 1165); settings: higher = more signal;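 also: viability of MM1S multiple myeloma cells under basal unstimulated conditions; test concentration not given here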
[5] = calcein-AM signal in unstimulated myeloma cells – cell-based, calcein-AM fluorescence, 48 h, PK04 Diversity Set, profiling panel (AID 1166); settings: RPMI8226 myeloma viability, higher = more signal;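 also: cells grown under basal conditions without added stimulus; test concentration not given here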
[6] = JC-1 mitochondrial signal, unstimulated HepG2 cells – cell-based, JC-1 fluorescence, 24 h, 100 nL compound, profiling panel (AID 1167); settings: HepG2 mitochondrial potential, higher = more signal; also: test concentration not given here
[7] = JC-1 mitochondrial signal, unstimulated adipocytes – cell-based, JC-1 fluorescence, 3T3-L1 adipocytes, 24 h, 100 nL compound, profiling panel (AID 1168); settings: JC-1 mitochondrial fluorescence, higher = more signal, called active from +8 up or from −8 down; also: test concentration not given here
[8] = JC-1 mitochondrial signal, unstimulated myeloma cells – cell-based, JC-1 fluorescence, RPMI8226, 24 h, 100 nL compound, profiling panel (AID 1169); settings: JC-1 mitochondrial potential fluorescence, higher = more signal; also: test concentration not given here
[9] = JC-1 mitochondrial signal, unstimulated MM1S myeloma – cell-based, JC-1 fluorescence, 24 h, 100 nL compound, profiling panel (AID 1170); settings: MM1S mitochondrial potential, higher = more signal; also: test concentration not given here
[10] = resazurin metabolic signal in A549 cells – cell-based, resazurin fluorescence, 24 h, PK04 Diversity Set, profiling panel (AID 1171); settings: A549 viability, higher = more signal, called active from +8 up or from −8 down; also: test concentration not given here
[11] = resazurin metabolic signal in HepG2 cells – cell-based, resazurin fluorescence, 24 h, PK04 Diversity Set, profiling panel (AID 1172); settings: HepG2 viability, higher = more signal; also: test concentration not given here
[12] = budding yeast growth changes without added modifier – OD600, strain BY4716, 24 h, basal condition, primary screen (AID 1173); settings: S. cerevisiae BY4716 growth, OD600, 24 h; higher = more signal, called active from +8 up or from −8 down
[13] = viability profiling in MM1S myeloma cells – cell-based, resazurin fluorescence, basal, 24 h, PK04 Diversity Set, profiling panel (AID 1174); settings: higher = more signal, called active from +8 up or from −8 down; also: test concentration not given here
[14] = molecular target: Dihydroorotate dehydrogenase (quinone), mitochondrial (Plasmodium falciparum (isolate 3D7)) (UniProt Q08210); experiment: inhibition of P. falciparum DHODH – biochemical, C-terminal His tag, absorbance 600 nm, primary screen (AID 1175); settings: PfDHODH enzyme, DCIP absorbance 600 nm; higher = more signal, called active from +8 up or from −8 down;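 also: recombinant parasite enzyme with a five histidine tag at its C terminus; test concentration not given here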
Dihydroorotate dehydrogenase (quinone), mitochondrial (Plasmodium falciparum (isolate 3D7)), sequence (Q08210 whole entry, looked up): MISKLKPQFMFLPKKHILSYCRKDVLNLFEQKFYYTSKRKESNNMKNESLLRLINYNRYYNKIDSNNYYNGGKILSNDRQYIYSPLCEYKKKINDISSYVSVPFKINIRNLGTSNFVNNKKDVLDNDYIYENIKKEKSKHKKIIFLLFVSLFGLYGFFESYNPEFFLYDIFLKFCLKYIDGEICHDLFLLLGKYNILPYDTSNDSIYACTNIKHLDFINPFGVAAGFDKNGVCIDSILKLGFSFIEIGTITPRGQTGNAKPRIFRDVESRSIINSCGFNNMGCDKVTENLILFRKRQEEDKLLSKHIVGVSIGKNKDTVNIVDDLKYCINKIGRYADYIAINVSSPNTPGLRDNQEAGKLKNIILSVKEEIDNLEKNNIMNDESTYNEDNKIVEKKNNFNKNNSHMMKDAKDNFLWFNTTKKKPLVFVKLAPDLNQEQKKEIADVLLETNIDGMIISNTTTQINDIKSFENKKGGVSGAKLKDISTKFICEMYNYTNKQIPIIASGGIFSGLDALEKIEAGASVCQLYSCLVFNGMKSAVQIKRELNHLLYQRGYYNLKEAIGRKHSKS

[15] = inhibition of PAO1 biofilm formation – strain PAO1, LB-PBS medium, absorbance 600 nm, primary screen (AID 1176); also: test concentration not given here; settings: P. aeruginosa PAO1 growth/biofilm, A600, 12 h; higher = more signal
[16] = growth modulation of vineyard yeast isolate – strain RM11-1a, OD600, basal, 24 h, primary screen (AID 1177);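 also: cultures grown under basal conditions with no added stressor; test concentration not given here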; settings: S. cerevisiae RM11-1a growth, OD600, 24 h; higher = more signal, called active from +8 up or from −8 down
[17] = growth of efflux-deficient E. coli DRC39 – strain DRC39, OD650, 24 h, E. coli filamentation inducers, primary screen (AID 1178);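 also: growth measured as culture turbidity by optical density at 650 nm; test concentration not given here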; settings: E. coli DRC39 acrAB, higher = more signal, called active from +8 up or from −8 down
[18] = growth of efflux-deficient E. coli DRC39 – strain DRC39, OD650, 48 h, E. coli filamentation inducers, primary screen (AID 1179);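 also: screen aims at cell division blockers that make cells filament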; settings: E. coli DRC39 delta-acrAB growth, higher = more signal, called active from +8 up or from −8 down
[19] = viability profiling in RPMI8226 myeloma cells – cell-based, resazurin fluorescence, basal, 24 h, PK04 Diversity Set, profiling panel (AID 1180); settings: higher = more signal;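 also: RPMI8826 multiple myeloma cell line at 5000 cells per well; test concentration not given here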
[20] = molecular target: E3 ubiquitin-protein ligase XIAP (Homo sapiens) (UniProt P98170); experiment: small molecules binding XIAP protein – biophysical, small-molecule microarray, fluorescence 635 nm, primary screen (AID 1181); settings: higher = more signal;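 also: score merges 667 nm emission and signal to noise over triplicate slides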
E3 ubiquitin-protein ligase XIAP (Homo sapiens), sequence (P98170 whole entry, looked up): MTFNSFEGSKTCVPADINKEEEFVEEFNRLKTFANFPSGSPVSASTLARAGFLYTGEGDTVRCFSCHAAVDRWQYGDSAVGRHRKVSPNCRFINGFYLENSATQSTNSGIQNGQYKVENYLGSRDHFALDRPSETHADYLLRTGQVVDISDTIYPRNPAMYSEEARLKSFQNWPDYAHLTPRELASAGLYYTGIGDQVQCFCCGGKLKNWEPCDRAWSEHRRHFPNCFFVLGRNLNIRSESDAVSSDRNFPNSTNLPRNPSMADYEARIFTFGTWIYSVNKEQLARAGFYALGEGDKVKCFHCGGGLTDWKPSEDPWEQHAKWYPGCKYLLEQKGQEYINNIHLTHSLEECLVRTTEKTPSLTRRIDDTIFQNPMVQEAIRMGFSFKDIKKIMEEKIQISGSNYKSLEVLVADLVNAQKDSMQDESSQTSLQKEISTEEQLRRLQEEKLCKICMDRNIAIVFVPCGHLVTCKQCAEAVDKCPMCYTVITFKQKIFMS

Compound | z-score [1] | z-score [2] | z-score [3] | z-score [4] | z-score [5] | z-score [6] | z-score [7] | z-score [8] | z-score [9] | z-score [10] | z-score [11] | z-score [12] | z-score [13] | composite z-score [14] | z-score [15] | z-score [16] | z-score [17] | z-score [18] | z-score [19] | composite z-score [20]
COc1cccc(/C=C/C=O)c1 | 0.482 | -0.132 | 0.844 | -1.38 | -0.803 | 1.04 | 0.532 (inactive) | -0.109 | -0.253 | 0.336 (inactive) | 0.445 | -6.49 (inactive) | -0.687 (inactive) | -0.0136 (inactive) | -0.131 (inactive) | 0.0721 (inactive) | 0.635 (inactive) | 0.403 (inactive) | 0.884 | -0.0224
O=C1C2C=CC(C(O)c3ccc(Br)cc3)N(Nc3ccccc3F)C2C(=O)N1c1ccccc1 (stereo not given) | 1.79 | 0.085 | 0.418 | 1.05 | -0.0004 | -0.629 | -1.56 (inactive) | 0.417 | -1.46 | 0.0502 (inactive) | 0.732 | -2.45 (inactive) | -0.18 (inactive) | 0.356 (inactive) | 0.629 (inactive) | -1.17 (inactive) | 0.774 (inactive) | 2.06 (inactive) | 0.489 | 0.0933
COCCOC(=O)N1C(=O)[C@@]2(c3cc(C#CC4=CCCCC4)ccc31)[C@H](c1ccc(OCCO)cc1)N1[C@H](c3ccccc3)[C@H](c3ccccc3)OC(=O)[C@H]1[C@@H]2C(=O)N1CCN(c2ncccn2)CC1 | -0.471 | 1.18 | 0.47 | -0.759 | -0.774 | 0.955 | 1.46 (inactive) | -0.333 | -1.01 | 0.468 (inactive) | 0.205 | 1.7 (inactive) | 0.0789 (inactive) | -1.42 (inactive) | 2.28 (inactive) | 1.78 (inactive) | -0.294 (inactive) | 0.0375 (inactive) | 0.621 | 0.0219
C[N+](C)(C)CCCCCCNC(=O)[C@H]1C[C@H]2C(=O)N[C@@H](Cc3ccccc3)C(=O)N2[C@H]1c1ccc(O)cc1 | -0.367 | -1.42 | 0.557 | 0.401 | 0.757 | -0.216 | 0.508 (inactive) | 0.21 | -0.79 | -0.0203 (inactive) | -0.324 | 0.119 (inactive) | 0.13 (inactive) | -0.673 (inactive) | -0.546 (inactive) | -0.0281 (inactive) | 0.962 (inactive) | 1.3 (inactive) | 0.201 | -0.162
COc1ccccc1CN1C(=O)c2ccccc2[C@@]2(Cc3ccccc3N(CC(F)(F)F)C2=O)[C@@H]1c1ccc(CO)cc1 | -0.912 | -0.744 | 0.162 | 0.291 | -0.956 | -0.505 | -0.363 (inactive) | -0.0759 | -0.946 | -0.682 (inactive) | -0.108 | 0.981 (inactive) | -0.987 (inactive) | -11.7 (active) | 0.723 (inactive) | 0.36 (inactive) | 0.224 (inactive) | 0.499 (inactive) | -0.624 | 0.0819
CCOC(=O)C[C@H]1[C@H](OC(=O)c2cc3ccccc3oc2=O)[C@@H](NC(=O)c2ccc(-c3ccccc3)cc2)c2cc(OCCCO)ccc2N1C(=O)c1ccccc1 | 0.182 | 1.82 | 0.404 | 0.172 | -0.841 | 1.27 | -0.445 (inactive) | -0.337 | -0.595 | -1.1 (inactive) | -0.638 | -1.79 (inactive) | -0.005 (inactive) | -2.74 (inactive) | -0.329 (inactive) | -0.272 (inactive) | -0.466 (inactive) | -0.878 (inactive) | -0.24 | 0.164
O=C1NC(=O)C2C1C=CC(C(O)CCc1ccccc1)N2Nc1ccc(Cl)cc1Cl (stereo not given) | -0.308 | -0.217 | -0.588 | -2.19 | -1.19 | -2.19 | -1.75 (inactive) | -0.236 | -0.0222 | -0.768 (inactive) | -1.24 | -3.34 (inactive) | -1.59 (inactive) | -0.596 (inactive) | 0.667 (inactive) | -0.385 (inactive) | -0.172 (inactive) | -0.611 (inactive) | -1.77 | 0.178
COC(=O)[C@@]1(Cc2ccc(OC)cc2)[C@H]2c3cc(C(=O)N4CCCC4)n(Cc4c(-c5ccccc5)noc4C)c3C[C@H]2CN1C(=O)c1ccccc1 | -0.893 | -0.451 | -0.176 | -2.72 | -4.68 | 0.128 | -0.732 (inactive) | -0.774 | -1.52 | 0.356 (inactive) | -0.338 | 1.63 (inactive) | -0.39 (inactive) | 0.486 (inactive) | -0.526 (inactive) | 1.18 (inactive) | 0.343 (inactive) | -0.57 (inactive) | -0.61 | -0.0048
[N-]=[N+]=NCc1ccccc1C[C@@]1(C(=O)N2CCCCC2)N=C(c2ccc(OCCCO)cc2)O[C@@H]1c1ccccc1 | -1.26 | -0.813 | -2.13 | -3.11 | -4.35 | 0.622 | -0.209 (inactive) | -1.28 | -2.34 | -0.949 (inactive) | -0.876 | -0.59 (inactive) | -5.49 (inactive) | 1.53 (inactive) | 0.137 (inactive) | 1.95 (inactive) | 0.297 (inactive) | 0.696 (inactive) | -4.9 | -0.279
